High-throughput results deposited in PubChem BioAssay by several laboratories.
ERb coact inh: blocks coactivator binding to human estrogen receptor beta; Q92731; TR-FRET ER-beta LBD / SRC1-Cy5 peptide binding; receptor agonist-loaded with 1 µM estradiol; inhibition, % at 25.6 µM; 86,000 compounds, 1.3% hits;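 active = compounds whose percent inhibition of the receptor-coactivator binding signal exceeds about 50% in the single-dose screen, limit read from the data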;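 note: 0% = receptor plus peptide wells without compound and 100% = peptide-only wells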
CD11b adhes enh: increases human CD11b/CD18 adhesion to fibrinogen | AID 1499 | P05107+P11215 | K562 CD11b/CD18 adhesion to fibrinogen, ATPlite luminescence | activation, % at 10 µM | 93,000 compounds, 0.07% hits;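 active = 10 µM primary screen giving 50% or more activity, confirmed by 40% or more on retest at that dose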
ERa SRC1 pot: ER-alpha (human) coactivator binding potentiation. P03372. TR-FRET ERalpha-LBD/SRC-Cy5 coactivator binding, 2 h; 100 = basal binding, no effect. coactivator binding (% of control), % at 25.6 µM. 86,000 compounds, 1.3% hits. AID 639; in the data active = activity above about 200%;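 note: binding measured in presence of low estradiol as agonist stimulus; 0% = peptide alone without receptor and 100% = receptor with peptide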
FAK inh: blocks human focal adhesion kinase activity; AID 727; 97,000 compounds, 0.84% hits; biochemical FAK kinase activity assay; inhibition, %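 (tested at 7 µM)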; in the data active = inhibition above about 19%;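 note: 0% = DMSO and 100% = reference compound high control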
Target sequence (Q05397 whole entry, looked up): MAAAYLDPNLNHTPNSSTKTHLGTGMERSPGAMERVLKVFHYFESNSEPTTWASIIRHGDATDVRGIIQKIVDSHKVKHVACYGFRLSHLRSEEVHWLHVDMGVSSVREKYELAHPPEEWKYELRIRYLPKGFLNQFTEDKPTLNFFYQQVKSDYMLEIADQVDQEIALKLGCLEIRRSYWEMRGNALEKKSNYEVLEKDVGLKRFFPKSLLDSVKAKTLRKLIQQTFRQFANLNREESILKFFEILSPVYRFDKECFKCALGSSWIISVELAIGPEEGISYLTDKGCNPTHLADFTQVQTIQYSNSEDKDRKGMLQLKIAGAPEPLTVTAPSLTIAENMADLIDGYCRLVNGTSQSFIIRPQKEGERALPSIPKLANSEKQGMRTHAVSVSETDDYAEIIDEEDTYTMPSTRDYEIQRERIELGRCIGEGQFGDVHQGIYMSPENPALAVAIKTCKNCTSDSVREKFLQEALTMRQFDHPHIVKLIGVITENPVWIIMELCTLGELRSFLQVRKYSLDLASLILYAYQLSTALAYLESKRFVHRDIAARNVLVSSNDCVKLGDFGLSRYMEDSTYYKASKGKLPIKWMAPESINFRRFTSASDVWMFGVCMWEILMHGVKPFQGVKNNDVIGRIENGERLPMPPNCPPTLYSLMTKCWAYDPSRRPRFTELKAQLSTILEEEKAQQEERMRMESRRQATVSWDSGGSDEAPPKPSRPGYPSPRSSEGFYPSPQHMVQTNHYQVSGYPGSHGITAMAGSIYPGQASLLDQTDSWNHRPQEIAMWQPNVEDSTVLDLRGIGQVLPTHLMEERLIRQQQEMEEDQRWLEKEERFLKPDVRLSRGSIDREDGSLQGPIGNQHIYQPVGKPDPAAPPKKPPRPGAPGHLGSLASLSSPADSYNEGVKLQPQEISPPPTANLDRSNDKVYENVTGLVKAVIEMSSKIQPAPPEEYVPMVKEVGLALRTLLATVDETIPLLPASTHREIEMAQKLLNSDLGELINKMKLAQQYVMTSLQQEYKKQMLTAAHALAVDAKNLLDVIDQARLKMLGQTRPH
ERa coact inh: blocks coactivator binding to human estrogen receptor alpha. P03372. TR-FRET ER-alpha LBD / SRC-1 peptide, estradiol-bound. inhibition, % at 25.6 µM. 86,000 compounds, 1.7% hits; in the data active = inhibition above about 50%;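 note: 0% = receptor plus peptide control and 100% = peptide only without receptor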
Mac1 fbg inh: blocks human CD11b/CD18 adhesion to fibrinogen. P05107+P11215. K562 CD11b/CD18 adhesion to fibrinogen, ATPlite luminescence; Mn2+ added to activate the integrin. inhibition, % at 10 µM. 93,000 compounds, 0.54% hits. AID 1497;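 active = primary inhibition of 50% or more at 10 µM, then 40% or more on retest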
Starred values were filed as active, the others as inactive; / = no result shown; [ ] = another dose, or the depositor's remark. Sampled rows, rich in hits. Any-hit rate of the full collection: about 3.5%.

SMILES | ERb coact inh | CD11b adhes enh | ERa SRC1 pot | FAK inh | ERa coact inh | Mac1 fbg inh
O=C1N/C(=N/Nc2ccccc2)S/C1=C\c1ccccc1 | / | -12 | / | -12 | / | 79*
CCc1[nH]nc2c1C(c1cccc(OC(=O)N3CCOCC3)c1)C(C#N)=C(N)O2 (stereo not given) | -4 | 3 | 563* | -3 | -32 | -34
CCOC(=O)c1c(C)[nH]c(C)c1C(=O)CSc1nc2ccccc2c(=O)n1-c1ccc(C)cc1 | / | 3 | / | / | / | 1
CCC(=O)c1ccc(OCC(O)CN2CCN(S(=O)(=O)N3CCCCC3)CC2)cc1 (stereo not given) | -11 | 2 | 116 | -1 | -7 | 0
Cc1cc(=O)[nH]c(SCC(=O)C23CC4CC(CC(C4)C2)C3)c1C#N | 6 | / | 90 | -3 | 5 | /
COc1ccccc1/C=c1\sc2nc(-c3cccs3)nn2c1=O | 17 | / | 76 | 1 | 3 | /
Cc1cc(C)nc(NC2=NCCN2C(=O)Nc2ccc(Cl)c(Cl)c2)n1 | 14 | / | 970* | 10 | -54 | /
CC(=O)C1=C(O)C(=O)N(c2ccc(S(N)(=O)=O)cc2)C1c1ccc([N+](=O)[O-])cc1 (stereo not given) | -3 | / | 97 | 10 | 0 | /
Cn1c(=O)c2c(nc(NCCCN3CCOCC3)n2Cc2ccc(Cl)c(Cl)c2)n(C)c1=O | / | / | / | 5 | / | /
Clc1ccc(-c2nnc3sc(-c4ccccn4)nn23)cc1 | 7 | 3 | 105 | -1 | 9 | 6
Cc1cc(NC(=O)c2cccc(C(=O)Nc3cc(C)on3)n2)no1 | 11 | -2 | 292* | 7 | 16 | 18
Cc1ccc(C)n1-c1sccc1C(=O)O | 60* | 1 | 27 | 1 | 71*[fluorescence artefact?] | 4
NC(=O)c1sc2nc3c(c(-c4ccc(Cl)cc4)c2c1N)CCCC3 | 21 | -7 | 252*[fluorescence artefact?] | -4 | 11 | -8
Fc1ccc(NC(=S)NN=C2CCCCCC2)cc1 | -1 | -1 | 109 | 0 | -3 | 1
CCCCCCCCc1nc(=S)[nH][nH]1 | 5 | / | 53 | -1 | -1 | /
C=C(C)Cn1c(C(C)NC(=O)CCC)nc2ccccc21 (stereo not given) | 1 | 1 | 100 | / | 0 | 28
Cc1ccc(CCNC(=O)c2coc3nc4ccccc4nc23)cc1 | -6 | -1 | 290*[fluorescence artefact?] | -35 | -24 | -17
Cc1c(Cc2ccccc2)sc(NC(=O)c2ccco2)c1C(N)=O | 9 | / | 110 | 25* | 24 | /
COc1ccc(OC)c(N)c1 | 63*[fluorescence artefact?] | 7 | 0 | 11 | 91*[fluorescence artefact?] | -12
O=c1[nH]c(CN2CCN(c3ccccc3Cl)CC2)nc2ccsc12 | 1 | -6 | 104 | 2 | -6 | -8
O=c1c2c([nH]c3ccccc13)C(=C1CCCC1)CC2 | 84* | 6 | 22 | 12 | 77*[fluorescence artefact?] | -11
COc1cccc(C(=O)/C=C/Nc2cccc(O)c2)c1 | -30 | -7 | 95 | 4 | 5 | 91*
COC(=O)C(NC(=O)Nc1ccccc1OC)C(C)C (stereo not given) | / | -8 | / | -1 | / | 2
CCOC(=O)c1c(NC(=O)c2ccnn2C)sc(C)c1C | 23 | / | 151 | -2 | 22 | /
COCCn1c(SCC(=O)Nc2ccc(NC(=O)c3ccco3)c(OC)c2)nc2ccccc2c1=O | 25 | 0 | 160 | 4 | 29 | 10
SMILES | ERb coact inh | CD11b adhes enh | ERa SRC1 pot | FAK inh | ERa coact inh | Mac1 fbg inh
Cc1cc(C(=O)CN2C(=O)c3cccc(N)c3C2=O)c(C)n1Cc1cccs1 | / | 0 | / | 0 | / | 17
O=C(Nc1ccccc1)Nc1cc(Cl)cc(Cl)c1 | -6 | -4 | 99 | 5 | 0 | 56*
O=C(Cc1ccc(Cl)cc1Cl)OCC(=O)c1ccc[nH]1 | / | -4 | / | 3 | / | -5
N#Cc1nc(-c2ccc(OCc3ccc(Cl)cc3)cc2)oc1NCc1cccnc1 | 24 | 3 | 130 | 5 | 51* | 5
CCCC(=O)Nc1cccc(NC(=O)CN2CCN(c3ccccc3OC)CC2)c1 | -1 | -2 | 126 | / | 99*[fluorescence artefact?] | 14
CCN(CC)c1ccc(-c2nn3c(-c4n[nH]c5c4CCC5)nnc3s2)cc1 | -2 | 3 | 152 | 8 | 9 | 68
Cc1ccc2cc(CN(CC3CCCO3)C(=O)c3ccco3)c(=O)[nH]c2c1C (stereo not given) | 54* | / | 116 | / | -9 | /
C=CCNc1nc(-c2cccc(OC)c2O)nc2ccccc12 | 29 | -4 | 85 | 6 | 58* | -11
CC(C)(C)c1ccc(-c2nnc3sc(-c4ccccn4)nn23)cc1 | 31 | 2 | 262* | 0 | 23 | -15
CC(C)NC(=O)CN1C(=O)NC(CCc2ccccc2)C1=O (stereo not given) | -4 | -6 | 107 | 7 | 61*[fluorescence artefact?] | 19
O=C(NC1=NCCS1)c1sc2cc(F)ccc2c1Cl | / | 1 | / | / | / | 16
CCOC(=O)c1c(C)oc2c1c(C(c1cccnc1)N1CCOCC1)c(O)c1ccccc12 (stereo not given) | / | 5 | / | 3 | / | 19
COc1ccc(Cn2c(C)c(C)c(C#N)c2NC(=O)Nc2cccc(C)c2)cc1 | 50* | 2 | 76 | 7 | 70*[fluorescence artefact?] | -7
CCn1c(=O)cc(SCC(=O)Nc2ccccc2N2CCN(C)CC2)c2ccccc21 | -8 | / | 140 | / | -8 | /
CN(C)CCN(C(=O)/C=C/c1cccs1)c1nc2ccc(F)cc2s1 | / | 7 | / | / | / | 6
CN(C)c1ccc(C(=O)Nc2nnc(-c3ccc(Cl)cc3)o2)cc1 | 56*[fluorescence artefact?] | 43 | 178 | / | 64*[fluorescence artefact?] | -4
CCOc1ccc2nc(SCC(=O)c3ccccc3)sc2c1 | -2 | -2 | 112 | 1 | -4 | 6
COc1ccc(-c2nnn(CC(=O)N3CCOCC3)n2)cc1 | -6 | -2 | 97 | 0 | -2 | 1
O=S(=O)(Nc1ccc2c(c1)OCCO2)c1cccc2nsnc12 | -4 | -4 | 91 | 0 | -4 | -7
O=C(c1cc(N2CCCCC2)nc2ccccc12)N1CCOCC1 | -10 | 3 | 110 | -1 | -8 | -10
CCOC(=O)N1CCN(C(=O)CSc2nc3ccccc3c(=O)n2-c2ccccc2)CC1 | 3 | -1 | 52 | 3 | -1 | -9
CC1CCN(c2nc3ccc(C(=O)N4CCN(Cc5ccc6c(c5)OCO6)CC4)cc3s2)CC1 | 36 | -4 | 85 | -2 | 11 | 56*
CN(C)c1nc(N/N=C\c2ccc(Cl)c([N+](=O)[O-])c2)nc(Nc2ccc(F)cc2)n1 | 31 | / | 102 | -1 | 78* | /
C=CCN1C(=O)/C(=C/c2ccc(OC)cc2)S/C1=N/c1nccs1 | / | 1 | / | / | / | 1
